Structures are written as SMILES. Inconclusive results are not listed. Calls of active or inactive are those of the source. Unless noted, the rule behind the calls is not given here.

Experiment [1] can be described thus: qHTS profiling of the MIPE4 collection as inhibitors of Plasmodium falciparum (3D7) proliferation (AID 743344).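 Note: scaled between DMSO vehicle wells and 0.29 µM artemisinin as full inhibition.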 The conditions noted are these: P. falciparum 3D7 in erythrocytes, SYBR Green DNA fluorescence, 72 h; at 28.5 µM unless noted. In outline:
(§1)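 Parasite DNA was quantified by SYBR Green I fluorescence (ex 485, em 535 nm) after overnight lysis in saponin/Triton buffer at room temperature. Cultures at 0.3% parasitemia and 2.5% hematocrit were first exposed to compound for 72 h at 37 C; signals were normalised to artemisinin (0.29 uM) and vehicle wells.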
(In general: qHTS replaces the single test concentration by a dilution series.)

Experiment [2] is described as follows: qHTS profiling of the MIPE4 collection as inhibitors of Plasmodium falciparum (DD2) proliferation (AID 743345). The note with it: P. falciparum Dd2 in erythrocytes, SYBR Green DNA, 72 h; at 28.5 µM unless noted. The procedure, abridged: as §1
Experiment [3] is described as follows: qHTS profiling of the MIPE4 collection as inhibitors of Plasmodium falciparum (DD2) proliferation (Rep 2) (AID 743346). The note with it: P. falciparum Dd2 in erythrocytes, SYBR Green DNA, 72 h; at 28.5 µM unless noted. The procedure, abridged:
as §1

Experiment [4] is described as follows: qHTS profiling of the MIPE4 collection as inhibitors of Plasmodium falciparum (HB3) proliferation (AID 743347).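 Note: plate controls were DMSO vehicle wells for no effect and artemisinin wells for full effect.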 The conditions noted are these: P. falciparum HB3 in erythrocytes, SYBR Green DNA, 72 h; at 28.5 µM unless noted. The procedure, abridged: as §1
The nature of experiment [5]: High-throughput drug toxicity screening in the BPDCN cell line Gen2.2 (AID 1224824).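 Note: cells exposed to compounds for 48 h before reading.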 The note with it: Gen2.2 BPDCN cells; at 45.8 µM (top of the series) unless noted. The procedure, abridged:
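CellTiter-Glo luminescence read after 48 h compound exposure at 37 C defines viability; percent activity set with DMSO as 100% and bortezomib (9.2 uM final) as 0%. 500 exponentially growing cells per well, RPMI plus 10% FBS.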

Experiment [6] is described as follows: High-throughput drug toxicity screening in the BPDCN cell line Cal-1 (AID 1224825). The note with it: Cal-1 BPDCN cell viability, qHTS; at 45.8 µM (top of the series) unless noted. The procedure, abridged: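 Percent activity derived from CellTiter-Glo luminescence, scaling DMSO to 100% and 9.2 uM final bortezomib to 0%. BPDCN Cal-1 cells (500/well, RPMI plus 10% FBS) incubated with compounds 48 hours at 37C before reading.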

The nature of experiment [7]: qHTS assay for measurement of the activity of small molecule inhibitors on Zika virus induced Caspase-3 activity in human iPSC derived neural progenitor cells (hNPCs) (AID 1224857; active = well fitted inhibition curve with a large enough effect; note: % of control where 0% means no effect; nearly all actives have a fitted effect of over 65% in size). In outline: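 Values are percent inhibition of virus-induced caspase-3/7 signal, scaled between uninfected cells and ZIKV-infected cells. Infection used 2 FFU/cell for 6 h after 1 h compound exposure.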

The nature of experiment [8]: qHTS assay for measurement of the activity of small molecule inhibitors on Zika virus induced Caspase-3 activity in human astrocytoma cells (AID 1224859; active = well fitted inhibition curve with a large enough effect;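 note: plate controls were ZIKV-infected untreated cells for no effect and uninfected cells for full effect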). The procedure, abridged: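 Compound added 1 h pre-infection; ZIKV 2 FFU/cell on SNB-19 cells, 6 h, 37 C/5% CO2. Caspase-Glo 3/7 luminescence; values as % inhibition of ZIKV-induced caspase activity.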
Experiment [9] can be described thus: qHTS Screen of the MIPE 4.0 Collection Against Ewings Sarcoma (RDES) (AID 1259252; active = well fitted inhibition curve with a large enough effect; note: nearly all actives have a fitted effect of over 35% in size; note: potency is the fitted concentration of half-maximal effect). In outline:
(§2)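 Cells plated in serum-containing RPMI (5% FBS) and treated with compound dilutions for 48 h. Readout luminescent viability; normalization relied on vehicle (no inhibition) and media-only columns (full inhibition).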

Experiment [10] in a line: qHTS Screen of the MIPE 4.0 Collection Against Ewings Sarcoma (EW8) (AID 1259255; active = well fitted inhibition curve with a large enough effect; note: nearly all actives have a fitted effect of over 35% in size; note: potency is the fitted concentration of half-maximal effect;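 for viability: 100% = DMSO-treated cells and 0% = medium-only wells without cells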). The procedure, abridged:
as §2

A short description of experiment [11]: qHTS Screen of the MIPE 4.0 Collection Against Ewings Sarcoma (TC32) (AID 1259256; active = well fitted inhibition curve with a large enough effect; note: nearly all actives have a fitted effect of over 45% in size; note: potency is the fitted concentration of half-maximal effect). In outline: as §2
Experiment [12] can be described thus: qHTS Screen of the MIPE 4.0 Collection Against Ewings Sarcoma (TC71) (AID 1259253; active = well fitted inhibition curve with a large enough effect; note: nearly all actives have a fitted effect of over 40% in size; note: potency is the fitted concentration of half-maximal effect). The procedure, abridged:
as §2

The compound `C[C@@]1(C(=O)Nc2ccc(F)nc2)CCCN1c1nc(Nc2cc(C3CC3)[nH]n2)c2cccn2n1` had a parasite growth, % of DMSO control in experiment [1] of 10.3%. In addition, the parasite growth remaining, % of DMSO control (lower = more inhibition) in experiment [2] came to 14.6%. Further, the parasite growth, % of control (lower = inhibition) in experiment [3] turned out to be 23.8%. The same compound yielded a growth, % of control in [4] of 4.94%. For the same compound, the cell viability, % of control (lower = more cytotoxic) in experiment [5] amounted to 131%. Moreover, in experiment [6], the viability (% of control) turned out to be 17.3%. Further, the Potency entry in [7] and in [8] was “inactive” each time. For the same compound, the Potency in experiment [9] was 2.64 µM (active); in [10], 1.05 µM (active); in [11] it was 0.418 µM (active).
For the compound `CCC(=O)NCC[C@@H]1CCc2ccc3c(c21)CCO3`, the parasite growth, % of DMSO control in experiment [1] is 98.2%. Moreover, the parasite growth remaining, % of DMSO control (lower = more inhibition) in experiment [2] amounted to 89.9%. Also, the parasite growth, % of control (lower = inhibition) in experiment [3] is 71.2%. Also, the growth, % of control in experiment [4] came to 107%. The cell viability, % of control (lower = more cytotoxic) in experiment [5] was found to be 184%. In experiment [6], the viability (% of control) stood at 117%. Besides, the Potency result in experiment [7], in [8], in experiment [9], in experiment [10] and in experiment [11] was “inactive” each time.
`CCCCCOC(=O)Nc1nc(=O)n([C@@H]2O[C@H](C)[C@@H](O)C2O)cc1F` (some centres not stated): the parasite growth, % of DMSO control in [1] is 253%. Besides, the parasite growth remaining, % of DMSO control (lower = more inhibition) in [2] was 102%. The compound also showed a parasite growth, % of control (lower = inhibition) in experiment [3] of 83.9%. In addition, the growth, % of control in experiment [4] amounted to 171%. In addition, in [5], the cell viability, % of control (lower = more cytotoxic) is 124%. In addition, in [6], the viability (% of control) came to 102%. In addition, the Potency entry in experiment [7], in experiment [8], in [9] and in [10] was “inactive” throughout. For the same compound, the Potency in experiment [11] was 20.9 µM (active).
In the case of `O=C1C(c2c(O)[nH]c3ccccc23)=Nc2ccccc21`, the parasite growth remaining, % of DMSO control (lower = more inhibition) in experiment [2] came to 86.5%. Besides, in [3], the parasite growth, % of control (lower = inhibition) is 73.7%. Also, in experiment [4], the growth, % of control came to 98.4%. In addition, the cell viability, % of control (lower = more cytotoxic) in experiment [5] worked out at 52.3%. The viability (% of control) in experiment [6] is 68.6%. For the same compound, the Potency result in experiment [7] and in experiment [8] was “inactive” throughout. In addition, the Potency was 0.469 µM (active) in [9], 26.4 µM (active) in [10] and 29.6 µM (active) in experiment [11].
Take `CN(CC=CC#CC(C)(C)C)Cc1cccc2ccccc12`: in experiment [2], the parasite growth remaining, % of DMSO control (lower = more inhibition) came to 79.2%. Also, in experiment [3], the parasite growth, % of control (lower = inhibition) came out at 14.9%. Also, the growth, % of control in experiment [4] was found to be 14.6%. Further, the cell viability, % of control (lower = more cytotoxic) in [5] came out at 194%. Also, the viability (% of control) in experiment [6] turned out to be 115%. Further, the Potency entry in [7], in [8], in [9] and in [10] was “inactive” in each case.
For `O=C(O)CCC=CCC[C@@H]1[C@H](N2CCCCC2)[C@@H](O)C[C@@H]1OCc1ccc(-c2ccccc2)cc1`, the parasite growth, % of DMSO control in [1] is 67.9%. Besides, the parasite growth remaining, % of DMSO control (lower = more inhibition) in [2] is 92.8%. This compound also returned a parasite growth, % of control (lower = inhibition) in [3] of 62.3%. This compound showed a growth, % of control in experiment [4] of 63%. Moreover, the cell viability, % of control (lower = more cytotoxic) in [5] is 169%. Besides, the viability (% of control) in experiment [6] came to 63%. Moreover, the Potency result in experiment [7], in experiment [8], in [9] and in experiment [12] was “inactive” each time.
With `CC1(C)OC2CC3C4CC(F)C5=CC(=O)C=CC5(C)C4C(O)CC3(C)[C@]2(C(=O)CO)O1` (some centres not stated), in experiment [1], the parasite growth, % of DMSO control stood at 52.8%. In addition, in experiment [2], the parasite growth remaining, % of DMSO control (lower = more inhibition) stood at 89.8%. In addition, in [3], the parasite growth, % of control (lower = inhibition) is 7.06%. The compound also registered a growth, % of control in experiment [4] of 47.9%. The cell viability, % of control (lower = more cytotoxic) in experiment [5] was found to be 77.5%. The viability (% of control) in [6] was 52%. Further, the Potency result in experiment [7], in [8], in experiment [9] and in [10] was “inactive” throughout.
Turning to `CN(C)CCN(Cc1ccc(Cl)cc1)c1ccccn1`, the parasite growth, % of DMSO control in [1] is 38.2%. Further, in experiment [2], the parasite growth remaining, % of DMSO control (lower = more inhibition) stood at 50.5%. Moreover, the parasite growth, % of control (lower = inhibition) in experiment [3] stood at 28.6%. This compound had a growth, % of control in [4] of 53%. For the same compound, the cell viability, % of control (lower = more cytotoxic) in experiment [5] is 86.6%. In [6], the viability (% of control) is 37.6%. The Potency result in [7] and in experiment [8] was “inactive” in each case. Also, the results for the Potency in [9] and in experiment [12] were 23.5 µM (active) and 20.9 µM (active), respectively.

These data come from PubChem BioAssay (NCATS).
